# Compound activity (PubChem BioAssay)
# PI5P4K alpha inh: blocks human PI5P4K alpha kinase activity; 1.2% of 330,000 active; AID 652105; P48426; PI5P4Kalpha enzyme, ADP-Glo luminescence, 60 min; hits give low values; max response, %; active means max response of -50% or lower; inconclusive means between -30% and -50%; inactive means -30% or higher; further: value at the top dose of about 77 µM; on the % scale 0 is the no-effect control and ±100 the full control effect
#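 Quantitative HTS of the MLSMR library against PI5P4Kalpha with substrate. ATP added last at 5 microM final; room temperature, 60 minutes. Remaining ATP depleted, ADP converted and read as luminescence.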
# G9a inh: inhibitors of human histone lysine methyltransferase G9a; Q96KQ7; G9a H3K9 monomethylation, AlphaScreen, 2 h; Potency, µM (top dose mostly 102 µM), for inactives: at the top dose activity, negative = inhibition, hits mostly inhibitors; 8.8% of 350,000 active; further: potency means the concentration at half of the fitted maximal effect; on the % scale 0 is the no-effect control and ±100 the full control effect; nearly all actives have a fitted effect of over 75% in size
#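 Signal arises when biotinylated H3K9 peptide, once monomethylated, bridges streptavidin donor and antibody-captured acceptor beads. Enzyme at 20 nM was preincubated 15 min with test compounds; peptide 500 nM and SAM 20 uM then reacted for 2 h.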
# JMJD2A Tudor inh: inhibitors of human JMJD2A Tudor domain; O75164; AlphaScreen JMJD2A-Tudor / H3K4me3 peptide binding; Potency, µM (top dose mostly 114 µM), without a hit: at the top dose activity change, negative = inhibition, actives largely listed as inhibitors; 4.4% of 390,000 active; AID 504339; further: potency means the concentration at half of the fitted maximal effect; on the % scale 0 is the no-effect control and ±100 the full control effect; nearly all actives have a fitted effect of over 50% in size
# Target sequence (O75164 whole entry, looked up, the tested form may be a part): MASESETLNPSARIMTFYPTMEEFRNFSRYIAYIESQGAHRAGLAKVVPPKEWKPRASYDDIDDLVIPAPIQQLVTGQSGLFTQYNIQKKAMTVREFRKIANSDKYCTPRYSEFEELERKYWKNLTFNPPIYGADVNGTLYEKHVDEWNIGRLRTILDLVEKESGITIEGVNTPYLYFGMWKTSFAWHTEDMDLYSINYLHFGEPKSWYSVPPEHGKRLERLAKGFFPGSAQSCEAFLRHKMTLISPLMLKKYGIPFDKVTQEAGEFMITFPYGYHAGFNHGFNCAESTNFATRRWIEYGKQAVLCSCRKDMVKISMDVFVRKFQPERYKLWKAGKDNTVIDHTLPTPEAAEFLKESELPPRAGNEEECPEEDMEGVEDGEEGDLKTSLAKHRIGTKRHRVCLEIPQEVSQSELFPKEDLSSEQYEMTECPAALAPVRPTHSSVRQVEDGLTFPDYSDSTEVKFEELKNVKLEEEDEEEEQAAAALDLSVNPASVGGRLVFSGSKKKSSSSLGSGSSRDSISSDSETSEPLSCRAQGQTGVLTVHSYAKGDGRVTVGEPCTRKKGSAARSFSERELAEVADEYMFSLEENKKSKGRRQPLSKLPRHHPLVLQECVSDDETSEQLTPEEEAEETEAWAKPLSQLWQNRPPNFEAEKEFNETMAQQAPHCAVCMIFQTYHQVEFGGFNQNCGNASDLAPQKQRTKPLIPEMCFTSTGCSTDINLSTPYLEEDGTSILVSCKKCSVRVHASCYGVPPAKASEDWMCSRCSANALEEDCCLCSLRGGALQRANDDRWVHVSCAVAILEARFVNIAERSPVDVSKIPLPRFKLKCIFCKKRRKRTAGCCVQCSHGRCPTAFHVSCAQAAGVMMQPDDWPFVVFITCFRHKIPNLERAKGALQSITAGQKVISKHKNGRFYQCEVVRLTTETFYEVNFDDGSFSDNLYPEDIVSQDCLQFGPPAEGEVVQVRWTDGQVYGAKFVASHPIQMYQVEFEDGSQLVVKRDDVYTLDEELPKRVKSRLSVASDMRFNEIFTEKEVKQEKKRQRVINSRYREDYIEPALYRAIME
# BAZ2B block: blocks human BAZ2B | AlphaScreen BAZ2B-H3K14Ac peptide displacement | Potency, µM (titrated, usually from 114 µM), for inactives: top-dose activity change, negative = inhibition, actives largely listed as inhibitors | 4.4% of 360,000 active; further: potency means the concentration at half of the fitted maximal effect; on the % scale 0 is the no-effect control and ±100 the full control effect; nearly all actives have a fitted effect of over 60% in size
#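 Multi-concentration screen (max 110 uM) measuring displacement of acetylated histone H3 peptide from BAZ2B by AlphaScreen, using 50 nM protein, 50 nM peptide and 10 ug/mL streptavidin donor plus Ni-chelate acceptor beads.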
# PLK1 PBD block: inhibitors of human PLK1 polo-box domain binding. P53350. Plk1 PBD binding of FITC phosphopeptide, fluorescence polarization. Potency, µM, inactives show max response, negative = inhibition, actives largely listed as inhibitors. 2.8% of 360,000 active. AID 720504; further: potency means the concentration at half of the fitted maximal effect; series mostly up to about 57 µM; on the % scale 0 is the no-effect control and ±100 the full control effect; nearly all actives have a fitted effect of over 65% in size
# HP1b chromo inh: inhibitors of HP1-beta chromodomain binding to methylated histone tails. P83916. AlphaScreen HP1-beta / biotin-H3K9me3 peptide binding. Potency, µM (top dose mostly 114 µM), inactives show top-dose activity change, negative = inhibition, usual class: inhibitors. 0.56% of 390,000 active. AID 540317; further: potency means the concentration at half of the fitted maximal effect; nearly all actives have a fitted effect of over 70% in size
#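 HP1-beta protein (50 nM final) preincubated 30 min at room temperature with biotinylated H3(1-18)K9me3 peptide (50 nM) in PBS pH 7.4, 0.01% Tween-20, then compound added for 30 min. AlphaScreen streptavidin donor/nickel chelate acceptor beads (10 ug/mL final), 30 min dark, luminescence read.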
# An asterisk follows results filed as active; u = inconclusive; x = no result shown; [ ] = dose if it differs, or a comment. This is a sample that favours compounds with a hit; in the whole collection about 12% have one here. Unless noted, the call rests on the fitted dose curve; in most records, active means well fitted curve in the direction sought with a large enough effect; inconclusive means small, poorly fitted or top-dose-only effect, or another doubt; inactive means no such curve, though single readings can be large; an effect the other way counts as inactive or inconclusive.
SMILES,PI5P4K alpha inh,G9a inh,JMJD2A Tudor inh,BAZ2B block,PLK1 PBD block,HP1b chromo inh
CC(OC(=O)c1cnccn1)C(=O)c1ccccc1 (stereo not drawn),-11,-1%,-5%,7%,-7%,18%
Cc1cc(Cl)cc(C)c1OCCCCCn1ccnc1,9,u,u,32µM*,3%,20%
OCCN(Cc1ccccc1)Cc1ncccc1O,-11,x,-9%,x,-5%,32%
CCCc1ccc2oc(C(=O)N(Cc3ccncc3)CC3CCCO3)c(C)c2c1 (stereo not drawn),-7,-10%,-20%,-29%,-4%,26%
Cc1cccc(OCC(=O)Nc2cc(NC(=O)COc3cccc(C)c3)cc(C(=O)O)c2)c1,-3,x,-15%,9%,u,-17%
CCOc1ccc(-n2c(-c3ccc(OC)cc3)cc3c2CC(C)(C)CC3=O)cc1,x,14µM*,16µM*,13µM*,x,-24%
CC(C)Cc1nccs1,4,2%[12.7 µM],3%,-3%,0%,34%
O=C(O)c1cccc(NC(=O)C2C3C=CC(C3)C2C(=O)O)c1 (stereo not drawn),-10,50µM*,-26%,2%,-6%,34%
COc1ccc(C(C)(C)C)cc1NC(=O)C1C2C=CC(C2)C1C(=O)O (stereo not drawn),-2,50µM*,-13%,-35%,-2%,17%
Cc1ccc2nc(CCc3nc4ccc(C)cc4o3)oc2c1,-29,-2%[59 µM],u,x,6µM*,-13%
C/C(=C\C(=O)c1ccc(F)cc1)Nc1ccc(N2CCOCC2)cc1,x,40µM*,u,-9%,-2%,3%
CCCn1c(NCc2ccco2)nc2ccccc21,x,16%[59 µM],-13%,-9%,-2%,12%
O=C(O)c1ccc(N2C(=O)CC(SC(=NCc3ccc4c(c3)OCO4)Nc3ccc(F)cc3)C2=O)cc1 (stereo not drawn),2,u,-1%[11.4 µM],u,u,13%
COC(=O)/C=C1/SC(=Nc2ccc(Cl)c(Cl)c2)NC1=O,-6,2%,-31%,-8%,-47%,26%
O=C(/C=C/c1cccc(Cl)c1)c1ccc([N+](=O)[O-])o1,-51*,u,u,10µM*,6.7µM*,-11%
O=C(O)CSCC(=O)N1CCN(S(=O)(=O)c2ccccc2)CC1,-6,u,-11%,-22%,-10%,4%
COC(=O)c1ccccc1SCC(=O)Nc1ccc(N2CCOCC2)cc1,-4,79µM*,-21%,-25%,-12%,-5%
CSc1nsc(SCC(=O)Nc2ccc(NC(C)=O)cc2)n1,5,17%,3%,-13%,-22%,13%
CCOc1ccccc1CNc1nc2nc(C)cc(C)n2n1,x,-26%[59 µM],-23%,-15%,x,19%
COc1ccc(C(=O)O)cc1NC(=S)NC(=O)C(c1ccccc1)c1ccccc1,5,-42%,-16%,u,60µM*,11%
COC(=O)c1cccc(CN2C(=O)SC(Nc3ccccc3)C2=O)c1 (stereo not drawn),7,79µM*,1%,-9%,-9%,34%
Cc1cn([C@H]2C[C@H](O)[C@@H](CCC(=O)NCCN3CCCCC3)O2)c(=O)[nH]c1=O,2,x,-4%,x,-8%,39%
Cc1cc(C)c2cc3c(N)c(C(=O)N4CCc5ccccc5C4)sc3nc2c1,x,10µM*,-16%,3%,-2%,15%
COc1cncc(C#Cc2ccccn2)c1,-1,x,x,x,-7%,x
CCCc1[nH]nc2c1C(c1ccc(O)cc1OCC)C(C#N)=C(N)O2 (stereo not drawn),-19,u,-18%,79µM*,-11%,5%
SMILES,PI5P4K alpha inh,G9a inh,JMJD2A Tudor inh,BAZ2B block,PLK1 PBD block,HP1b chromo inh
O=C(c1cccc(NS(=O)(=O)c2ccccc2)c1)N1CCCC1,0,u,-9%,-16%,-2%,23%
O=C1SC(SCc2ccccc2)=N/C1=C\c1ccc(C(=O)O)cc1,-7,x,u,u,19µM*,-11%
O=[N+]([O-])c1ccc(C2CCCC/C2=N/O)c([N+](=O)[O-])c1 (stereo not drawn),0,-3%,0%,-15%,0%,13%
Cc1cc(C)cc(N2CC(c3nnc(NC(=O)c4ccco4)s3)CC2=O)c1 (stereo not drawn),x,-40%[59 µM],-21%,-31%,x,14%
O=C(Nc1cccc(-c2cn3c(n2)SCC3)c1)c1ccc2c(c1)OCO2,-4,45µM*,u,u,-9%,-31%
Nc1ccc(N(c2ccccc2)c2ccc(N)cc2)cc1,-28,1.3µM*,16µM*,25µM*,-8%,40µM*
CCOc1ccc(/C=C2\SC(=S)N(N3C(=O)C4CC4C3=O)C2=O)cc1 (stereo not drawn),-6,40µM*,u,-25%,-1%,-21%
CCOc1ccc(S(=O)(=O)N2CCOCC2)cc1NC(=O)C1=COCCO1,1,-4%,-1%,34%,-2%,14%
Cc1cc(=O)[nH]c(N/N=C2/CCCC/C2=C\c2ccccc2)n1,1,45µM*,-4%[11.4 µM],3%,u,-3%
COC(=O)c1c(NC(=S)Nc2cc(OC)c(Cl)cc2OC)sc2c1CCCCC2,1,12%[59 µM],50µM*,-11%,-24%,-38%
CN(C(=O)c1ccc(NC(=O)Cc2ccc(NC(=O)C3CCN(C(=O)C4CC4)CC3)cc2)cc1)C1CCCC1,4,x,-16%,x,-5%,30%
O=C(NCC(c1ccco1)N1CCc2ccccc2C1)C(=O)Nc1ccccc1 (stereo not drawn),3,50µM*,-12%,1%,1%,8%
CCN1CCN(c2nc3c(c(=O)[nH]c(=O)n3C)n2Cc2cccc(C)c2)CC1,-6,x,x,x,-3%,x
COC(=O)c1scc(C)c1NC(=O)c1ccc(Cl)cc1,0,15%[0.501 µM],3%,8%,-15%,8%
Cc1cccc(NNC(N)=S)c1C,-1,20µM*,-13%,-24%,-8%,28%
Nc1cccc2c(O)cc(S(=O)(=O)O)cc12,-88*,x,10µM*,x,13µM*,10µM*
CCOC(=O)c1c(C)[nH]c(C)c1S(=O)(=O)N(C)CC(=O)N(C)Cc1ccccc1,6,-33%,-8%,-17%,-4%,40%
CCCC(=O)NC(NC(=S)Nc1ccc(S(N)(=O)=O)cc1)C(Cl)(Cl)Cl (stereo not drawn),-7,45µM*,-15%,2%,-14%,5%
Nc1nc(CSc2ccccn2)nc(Nc2ccccc2)n1,-6,6%[59 µM],-14%,0%,-13%,14%
CCOC(=O)N1CCc2c(sc3c2c(=O)n(CCc2ccccc2)c(=O)n3Cc2c(F)cccc2Cl)C1,x,-3%[59 µM],-3%,-22%,x,34%
COC1=C(Nc2ccc(OC)cc2)C(=O)C(OC)=C(Nc2ccc(OC)cc2)C1=O,-7,x,-12%,x,-6%,11%
